Measurements taken from PubChem BioAssay AID1159580 (chemical genetic matrix, 2015).
The campaign covered roughly 5,500 compounds. About 2,000 (36%) were called active. Another 18% or so got no clear call; they are omitted. Cut-off read from the data, not from the text of the source: active = normalized growth mostly below about 0.91 (no sharp cut-off); inconclusive = no clear call, values can overlap the other calls; inactive = mostly above about 0.92. The list shows a part of the results.

Test: chemical genetic growth profiling, strain panel (AID 1159580);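 note: tested at 20 µM; growth read once vehicle control cultures reached saturation at 30 °C; 1 = growth at the plate median or of vehicle wells; lower values mean less growth of the strain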
Details: growth OD
[1] = S. cerevisiae deletion strains, locus YDL101C, strain DUN1, active compounds read low
[2] = S. cerevisiae deletion strains, locus YHR030C, strain SLT2, active compounds read low

Measured: normalized growth

N/C(=N/OC(=O)C(Cl)Cl)c1cccc(Cl)c1Cl
inactive: S. cerevisiae deletion strains, locus YAL013W, strain DEP1, active compounds read low 1.02 | S. cerevisiae deletion strains, locus YBR229C, strain ROT2, active compounds read low 0.978 | [1] 0.943 | S. cerevisiae deletion strains, locus YDR150W, strain NUM1, active compounds read low 1 | S. cerevisiae deletion strains, locus YEL061C, strain CIN8, active compounds read low 0.997 | S. cerevisiae deletion strains, locus YGR078C, strain PAC10, active compounds read low 0.973 | [2] 0.94 | S. cerevisiae deletion strains, locus YHR087W, strain rtc3, active compounds read low 0.971 | S. cerevisiae deletion strains, locus YJR043C, strain POL32, active compounds read low 0.979 | S. cerevisiae deletion strains, locus YJR075W, strain HOC1, active compounds read low 0.925 | S. cerevisiae deletion strains, locus YKL190W, strain CNB1, active compounds read low 0.982 | S. cerevisiae deletion strains, locus YLR039C, strain RIC1, active compounds read low 0.936 | S. cerevisiae deletion strains, locus YLR058C, strain SHM2 (second series), active compounds read low 0.968 | S. cerevisiae deletion strains, locus YLR085C, strain ARP6, active compounds read low 1.04 | S. cerevisiae deletion strains, locus YLR262C, strain YPT6, active compounds read low 0.921 | S. cerevisiae deletion strains, locus YML094W, strain GIM5, active compounds read low 1.03 | S. cerevisiae deletion strains, locus YMR219W, strain ESC1, active compounds read low 0.984 | S. cerevisiae deletion strains, locus YMR263W, strain SAP30, active compounds read low 0.992 | S. cerevisiae deletion strains, locus YNL153C, strain GIM3, active compounds read low 1.01 | S. cerevisiae deletion strains, locus YNL298W, strain CLA4 (second series), active compounds read low 0.965 | S. cerevisiae deletion strains, locus YNL322C, strain KRE1, active compounds read low 0.98 | S. cerevisiae deletion strains, locus YNR030W, strain Alg12, active compounds read low 1 | S. cerevisiae deletion strains, locus YOL006C, strain TOP1, active compounds read low 0.939 | S. cerevisiae deletion strains, locus YPL055C, strain LGE1, active compounds read low 1.03 | S. cerevisiae deletion strains, locus YPL241C, strain CIN2, active compounds read low 0.907 | S. cerevisiae deletion strains, locus YPR135W, strain CTF4, active compounds read low 1.22 | S. cerevisiae strains, strain wild type, active compounds read low 0.972

Cc1nn(Cc2cccc(C(=O)O/N=C(/N)c3ccc(Cl)cc3)c2)c(C)c1Br
inactive: S. cerevisiae deletion strains, locus YAR019C, strain CDC15, active compounds read low 0.982 | S. cerevisiae deletion strains, locus YBL105C, strain PKC1, active compounds read low 0.978 | S. cerevisiae deletion strains, locus YBR135W, strain CKS1, active compounds read low 0.971 | S. cerevisiae deletion strains, locus YBR136W, strain MEC1, active compounds read low 0.977 | S. cerevisiae deletion strains, locus YBR160W, strain CDC28, active compounds read low 0.973 | S. cerevisiae deletion strains, locus YDL017W, strain CDC7, active compounds read low 0.974 | S. cerevisiae deletion strains, locus YDL028C, strain MPS1, active compounds read low 0.981 | [1] 0.987 | S. cerevisiae deletion strains, locus YDL108W, strain KIN28, active compounds read low 0.972 | S. cerevisiae deletion strains, locus YDL132W, strain cdc53, active compounds read low 0.979 | S. cerevisiae deletion strains, locus YDL214C, strain PRR2, active compounds read low 0.972 | S. cerevisiae deletion strains, locus YDR052C, strain DBF4, active compounds read low 0.98 | S. cerevisiae deletion strains, locus YDR054C, strain cdc34, active compounds read low 0.973 | S. cerevisiae deletion strains, locus YDR226W, strain ADK1, active compounds read low 0.978 | S. cerevisiae deletion strains, locus YDR477W, strain SNF1, active compounds read low 0.915 | S. cerevisiae deletion strains, locus YER123W, strain YCK3, active compounds read low 0.929 | S. cerevisiae deletion strains, locus YER133W, strain GLC7, active compounds read low 0.953 | S. cerevisiae deletion strains, locus YFL009W, strain cdc4, active compounds read low 0.965 | S. cerevisiae deletion strains, locus YFL029C, strain CAK1, active compounds read low 0.991 | S. cerevisiae deletion strains, locus YFR003C, strain YPI1, active compounds read low 0.982 | S. cerevisiae deletion strains, locus YFR019W, strain FAB1, active compounds read low 0.974 | S. cerevisiae deletion strains, locus YFR028C, strain CDC14, active compounds read low 0.962 | S. cerevisiae deletion strains, locus YGR040W, strain KSS1, active compounds read low 0.93 | S. cerevisiae deletion strains, locus YGR052W, strain FMP48, active compounds read low 1.03 | S. cerevisiae deletion strains, locus YGR092W, strain DBF2, active compounds read low 0.978 | [2] 1.01 | S. cerevisiae deletion strains, locus YHR079C, strain IRE1, active compounds read low 1.1 | S. cerevisiae deletion strains, locus YHR082C, strain KSP1, active compounds read low 1.07 | S. cerevisiae deletion strains, locus YHR205W, strain SCH9, active compounds read low 0.999 | S. cerevisiae deletion strains, locus YIL147C, strain SLN1, active compounds read low 0.984 | S. cerevisiae deletion strains, locus YJL095W, strain BCK1, active compounds read low 0.932 | S. cerevisiae deletion strains, locus YJL128C, strain PBS2, active compounds read low 1.01 | S. cerevisiae deletion strains, locus YJL157C, strain FAR1, active compounds read low 0.985 | S. cerevisiae deletion strains, locus YJR016C, strain ILV3, active compounds read low 0.977 | S. cerevisiae deletion strains, locus YJR066W, strain TOR1 (second series), active compounds read low 0.954 | S. cerevisiae deletion strains, locus YJR066W, strain TOR1, active compounds read low 1.08 | S. cerevisiae deletion strains, locus YKL048C, strain ELM1, active compounds read low 0.968 | S. cerevisiae deletion strains, locus YKL067W, strain YNK1, active compounds read low 0.958 | S. cerevisiae deletion strains, locus YKL101W, strain HSL1, active compounds read low 0.924 | S. cerevisiae deletion strains, locus YKL193C, strain SDS22, active compounds read low 0.98 | S. cerevisiae deletion strains, locus YKL203C, strain TOR2, active compounds read low 1.02 | S. cerevisiae deletion strains, locus YLR113W, strain HOG1, active compounds read low 0.915 | S. cerevisiae deletion strains, locus YLR133W, strain CKI1, active compounds read low 0.972 | S. cerevisiae deletion strains, locus YLR403W, strain SFP1, active compounds read low 0.93 | S. cerevisiae deletion strains, locus YML070W, strain DAK1, active compounds read low 0.947 | S. cerevisiae deletion strains, locus YMR001C, strain CDC5, active compounds read low 0.983 | S. cerevisiae deletion strains, locus YMR205C, strain PFK2 (second series), active compounds read low 0.965 | S. cerevisiae deletion strains, locus YMR277W, strain FCP1, active compounds read low 0.973 | S. cerevisiae deletion strains, locus YNL006W, strain LST8, active compounds read low 0.99 | S. cerevisiae deletion strains, locus YNL020C, strain ARK1, active compounds read low 0.972 | S. cerevisiae deletion strains, locus YNL161W, strain CBK1, active compounds read low 0.984 | S. cerevisiae deletion strains, locus YNL183C, strain NPR1, active compounds read low 0.997 | S. cerevisiae deletion strains, locus YNL207W, strain RIO2, active compounds read low 0.984 | S. cerevisiae deletion strains, locus YNL222W, strain SSU72, active compounds read low 0.979 | S. cerevisiae deletion strains, locus YNL307C, strain MCK1 (second series), active compounds read low 1 | S. cerevisiae deletion strains, locus YOL078W, strain AVO1, active compounds read low 0.977 | S. cerevisiae deletion strains, locus YOL136C, strain PFK27, active compounds read low 0.955 | S. cerevisiae deletion strains, locus YOR061W, strain CKA2, active compounds read low 0.955 | S. cerevisiae deletion strains, locus YOR119C, strain RIO1, active compounds read low 1.01 | S. cerevisiae deletion strains, locus YOR231W, strain MKK1, active compounds read low 0.927 | S. cerevisiae deletion strains, locus YOR329C, strain SCD5, active compounds read low 0.98 | S. cerevisiae deletion strains, locus YPL031C, strain PHO85, active compounds read low 0.929 | S. cerevisiae deletion strains, locus YPL153C, strain RAD53, active compounds read low 0.81 | S. cerevisiae deletion strains, locus YPL204W, strain HRR25, active compounds read low 0.942 | S. cerevisiae deletion strains, locus YPL209C, strain IPL1, active compounds read low 0.987 | S. cerevisiae deletion strains, locus YPL256C, strain CLN2, active compounds read low 1.03 | S. cerevisiae deletion strains, locus YPR025C, strain CCL1, active compounds read low 0.978 | S. cerevisiae deletion strains, locus YPR106W, strain ISR1, active compounds read low 0.99 | S. cerevisiae deletion strains, locus YPR111W, strain DBF20, active compounds read low 0.995 | S. cerevisiae deletion strains, strain NNK1, active compounds read low 0.998 | S. cerevisiae deletion strains, strain TSCII, active compounds read low 0.987
